# Measured values as given in PubChem BioAssay AID449762 (Southern Research Specialized Biocontainment Screening …, 2010).
# The campaign covered roughly 330,000 compounds. About 1,900 (0.58%) were called active. Not shown: some 4% with an inconclusive outcome. The list is a sample of the results. Results with a measured potency or affinity are listed apart. Values without a mark were called inactive. No stated cut-off is given here; in the data, inconclusive means inhibition above about 70% without an active follow-up result; inactive means below that.
# Assay: M. tuberculosis growth inhibition, HTS (AID 449762);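 further: bacterial growth assessed after seven days of incubation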
# Settings: M. tuberculosis H37Rv growth inhibition, 7H9 media; at 25 µM; active compounds read high
row,Compound,inhibition [%]
1,Cc1nc2ccc(NC(=O)N3CCN(c4ccccn4)CC3)cc2s1,-4.34
2,O=C(O)c1ccc(N=NN2CCCC2)cc1,-3.03
3,CNC(=O)c1cc2c(s1)CCCCCC2,-5.87
4,CC1CCc2sc(C(=O)NC3CCCCC3)cc2C1 (stereo not given),-9.17
5,Nc1cccc(-c2ccc(CO)o2)c1,10.1
6,NC(=O)C1CCN(CC(=O)N2N=CCC2c2ccccc2)CC1 (stereo not given),-1.72
7,CCC(=O)N1CCc2cc(S(=O)(=O)N3CCCC3)ccc21,-9.42
8,Cc1occc1C(=O)NN=C1C2CC3CC(C2)CC1C3,-8.34
9,Cc1ccc2[nH]c3c(N4CCOCC4)ncnc3c2c1,-3.57
10,COc1ccc(N2CCN(c3ncnc4c3[nH]c3ccccc34)CC2)cc1,-0.78
11,COc1cc2[nH]c3c(N4CCC(C(N)=O)CC4)ncnc3c2cc1OC,6.79
12,Cc1ccc2c(c1)[nH]c1c(N3CCN(Cc4ccccc4)CC3)ncnc12,3.28
13,COc1ccc2[nH]c3c(N4CC(C)OC(C)C4)ncnc3c2c1 (stereo not given),-0.53
14,COc1cc2[nH]c3c(N4CCN(c5ccc(Cl)cc5)CC4)ncnc3c2cc1OC,-5.15
15,O=C(COC(=O)c1ccccc1NS(=O)(=O)c1cccs1)NC1CCCCC1,4.13
16,CCCCOc1ccc(C(=O)NCC(=O)NC2CCC(C)CC2)cc1 (stereo not given),9.03
17,Cc1c(NC(=O)Nc2ccc(C(C)(C)C)cc2)c(=O)n(-c2ccccc2)n1C,1.52
18,Cc1cc(NC(=O)C(C)C)ncc1NC(=O)c1ccco1,4
19,Cn1c(SCc2ccccn2)nnc1-c1cnccn1,-3.38
20,O=S(=O)(Nc1ccccc1N1CCOCC1)c1c(F)cc(F)cc1Br,-10.8
21,CCN(C[C@H]1N[C@@](CC)(C(=O)OC)[C@H]2C(=O)N(Cc3ccccc3)C(=O)[C@@H]12)C(=O)Nc1ccc(C(F)(F)F)cc1,-6.29
22,CCN(C[C@H]1N[C@@](Cc2ccccc2)(C(=O)OC)[C@H]2C(=O)N(Cc3ccccc3)C(=O)[C@@H]12)C(=O)Nc1ccc(F)cc1,3.17
23,COc1ccc(CNC(=O)/C=C/c2ccc(OCCCF)cc2)cc1,0.02
24,O=C(/C=C/c1ccc(OCCCF)cc1)Nc1ccnc(-c2cccnc2)n1,-3.34

row,Compound,inhibition [%]
1,CC(C)(C)NC(=O)C(=O)NNC(=O)c1ccco1,-5.31
2,Cc1ccccc1N(CC(=O)NCc1ccncc1)S(C)(=O)=O,1.64
3,CSc1ccc(C(=O)C2CCCN(C(=O)c3nonc3C)C2)cc1 (stereo not given),12.6
4,CSc1ccc(C(=O)C2CCCN(C(=O)c3ccc4c(c3)OCO4)C2)cc1 (stereo not given),1.02
5,Cc1ccc(Cn2c([N+](=O)[O-])cnc2C)cc1,2.64
6,Cc1ccc(S(=O)(=O)N(C)CC(=O)Nc2ccc3c(c2)OCO3)cc1,-3.43
7,Cc1ccc(C(=O)OCN2C(=O)c3ccccc3C2=O)c(O)c1,2.23
8,COc1ccccc1NC(=O)C12CC3CC(C1)CC(c1ccc(C)cc1)(C3)C2,-6.68
9,CNC(=O)C12CC3CC(C1)CC(c1ccc(C)cc1)(C3)C2,5.19
10,COCC1CCN(Cc2nc(Cc3ccccc3Cl)no2)CC1,4.51
11,COC(=O)Cn1c(=NC(=O)C(C)(C)C)sc2c(C)cc(C)cc21,-0.87
12,CC(C)C[C@]1(c2ccccc2)ON(c2ccccc2C(F)(F)F)C1=O,-1.86
13,CC[C@]1(c2ccccc2C)ON(c2ccccc2C(F)(F)F)C1=O,0.115
14,CN1CCN(CCCNC(=O)CCCOc2cc(=O)n(C)c3ccccc23)CC1,-3.75
15,CCCCCCCN1C(N(C)C)=NC[C@@H]1Cc1ccccc1,1.63
16,Cc1cccc(-n2ccc(=O)c(C(=O)Nc3ccc(S(=O)(=O)Nc4nccc(C)n4)cc3)n2)c1,6.8
17,CCOC(=O)c1cccc(NS(=O)(=O)c2c(C)[nH]c(C)c2C(=O)N2CCCC2)c1,12.7
18,COC(=O)/C(C#N)=C/c1ccc(-c2ccc(S(N)(=O)=O)cc2)o1,-0.94
19,Cc1cc(NC(=O)/C(C#N)=C/c2ccc(-c3ccc(SC(F)F)cc3)o2)n(-c2ccccc2)n1,4.12
20,C=CCn1c(O)c(C(C)=Nc2cccc(C(=O)O)c2)c(=O)[nH]c1=O,-1.56
21,Cc1cc(C(=O)NNC(=O)c2sccc2C)c(C)o1,-4.39
22,CCN1CCN(C(c2cccs2)C(C)NS(=O)(=O)c2ccc(Br)cc2)CC1 (stereo not given),-2.6
23,O=C(Nc1nccs1)c1ccc(S(=O)(=O)N2CCCCC2)cc1,-7.33
24,CSCCC(NC(=O)COc1ccccc1)C(=O)NCCOc1ccc(C)cc1 (stereo not given),1.39

row,Compound,inhibition [%]
1,COc1ccc(OC)c(S(=O)(=O)Nc2cc3c4c(c2)CCC(=O)N4CCC3)c1,-8.72
2,Cc1cc(C(=O)CCl)c(C)n1-c1c(C)n(C)n(-c2ccccc2)c1=O,64.9
3,CC(=O)c1c(C(C)=O)c(C)n(-c2cccc([N+](=O)[O-])c2)c1C,4.11
4,N#CCCCCn1c(-c2cncs2)nc2ccccc21,-10.4
5,Oc1ccc(C=NCCc2ccccc2)cc1,0.33
6,CCSc1nc2ccccc2n1Cc1cccc([N+](=O)[O-])c1,-1.33
7,Cc1ccc(OC(=O)c2ccc(C)c(C)c2)cn1,38.4
8,CCCCOc1ccc(C(=O)Oc2cccnc2)cc1,50
9,CO/N=C/C(C#N)=C/c1ccc(OC)c(OC)c1,2.72
10,CCCCn1c2ccccc2c2cc(CC(N)=O)ccc21,2.07
11,COc1ccc(C(=O)NCC(=O)NCC(=O)OCc2ccc(Cl)cc2)cc1,8.99
12,O=C(CCC(=O)OCc1ccc(Br)cc1)Nc1ccccc1,-10.8
13,COc1ccc(NC(=O)CCC(=O)OCc2ccc(C(=O)Oc3ccc(Cl)cc3)cc2)cc1,-10.2
14,O=C(CNC(=O)c1ccco1)OCc1ccc(C(=O)c2ccccc2)cc1,14.1
15,COc1ccc(CCNC(=O)c2ccc(Cl)cc2)cc1,15.5
16,O=C(CNC(=O)c1ccco1)NCC(=O)OCc1ccc(C(=O)Oc2ccc(Cl)cc2)cc1,-2.15
17,O=C1CN(C(=O)CSc2ccc(-c3ccc(F)cc3)nn2)c2ccccc2N1,-6.46
18,Cc1ccnc(N=Cc2nc(-c3ccccc3Br)oc2O)c1,2.41
19,Cc1nc(CCNC(=O)c2cc(COc3ccc(F)cc3Cl)on2)sc1C,12.2
20,CCCOc1ccc(-c2nc3c(c(=O)[nH]c(=O)n3Cc3ccccc3)n2CCO)cc1OCC,-0.79
21,COc1ccc(-c2nc3c(c(=O)[nH]c(=O)n3Cc3ccccc3)n2CCO)cc1,-6.32
22,CC(C)c1nc2ccc(Br)cn2c1NC1CCCC1,-4.28
23,CC(Sc1nnc(N)s1)C(=O)NNC(=O)c1cccc(Cl)c1 (stereo not given),0.75
24,CC1(C)C=Cc2c(ccc3c2OC[C@@H](c2ccc(O)cc2O)C3)O1,4.54

row,Compound,inhibition [%]
1,CC1(C)C=Cc2c(ccc3c2OC[C@H](c2ccc(O)cc2O)C3)O1,9.89
2,COc1cccc(C(=O)NC(=S)N2c3ccccc3CC2C)c1OC (stereo not given),-5.31
3,CC1Cc2ccccc2N1C(=S)NC1CCCC1 (stereo not given),-1.79
4,O=C(Nc1ccccc1N1CCCCC1)c1cccc(Cl)c1,8.39
5,CCC(C)c1ccc(S(=O)(=O)N2CCN(CC(O)CN3CCOCC3)CC2)cc1 (stereo not given),-16.5
6,CCCOc1ccc(-c2cn3ccccc3n2)cc1[N+](=O)[O-],2.24
7,COc1ccc2c(c1)CC/C(=C/c1cc(OC)c(OC)c(OC)c1)C2=O,50
8,COc1ccc2c(c1)C(=O)/C(=C/C=C/c1ccccc1)CC2,6.15
9,CC1CCCN(CCCNC(=O)c2ccc(NC(=O)C3=CSCCO3)cc2)C1 (stereo not given),-0.6
10,O=C(Nc1ccc(C(=O)NCCCN2CCN(c3ccccc3)CC2)cc1)C1=CSCCO1,4.06
11,CC(=O)Nc1ccc(NC(=O)CCCSc2nc3ccccc3s2)cc1,0.37
12,COCCN=c1scc(-c2ccc3c(c2)NC(=O)CO3)n1/N=C(\C)c1ccc(O)cc1,6.92
13,COCC(C)n1c(-c2ccc3c(c2)NC(=O)CO3)csc1=Nc1ccc(OC(F)F)cc1 (stereo not given),5.17
14,CC(=O)N1CCN(S(=O)(=O)c2cccc(C(=O)NC3CCCC3)c2)CC1,-8.08
15,O=C(Nc1ccccc1C1CC1)c1cccs1,-3.36
16,CCc1cccc2c(C(=O)CN3C(=O)NC4(CCCCCC4)C3=O)c[nH]c12,-3.22
17,CN(Cc1cn(C)nc1-c1ccc(Oc2ccccc2)cc1)CC1COCCO1 (stereo not given),8.39
18,O=C(CN1C(=O)/C(=C/c2ccccc2F)Sc2ccccc21)NCc1cccnc1,14.8
19,O=C(NCc1cccnc1)c1ccc(Cl)c(Cl)c1,3.71
20,CC(C)CCNC(=O)Cc1csc(-c2ccccc2)n1,-12
21,COc1ccc(CC(NC(C)=O)C(=O)NC2CCN(c3c4c(nc5ncnn35)CCC4)CC2)cc1 (stereo not given),-5.34
22,Cc1ccc(OCC(=O)NC(C)c2ccc(Cl)c(Cl)c2)c([N+](=O)[O-])n1 (stereo not given),-3.43
23,CC(=O)NC(C)c1ccc(Cl)c(Cl)c1 (stereo not given),7.59
